Data on eleven compounds can be found in PubChem BioAssay.

Records with an inconclusive call do not appear. The source made the active and inactive calls.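 Rule for the calls, unless noted: active = compounds killing one labelled cell type while sparing the other, by normalised counts and ratio limits, not self-fluorescent; inactive = the rest.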

For assay [1], the system named is Aerobactin synthetase IucA (Klebsiella pneumoniae). Kind of assay: IucA aerobactin synthetase inhibitors, biochemical, Tocris library, absorbance (AID 1345561; call rule not given here;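 note: 100% = enzyme without compound and 0% = no enzyme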). Conditions: purified IucA enzyme assay, absorbance (OD) read-out; stronger effect = lower value;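 tested at 8 µM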.
Assay [2] can be described thus: growth inhibition of DIPG glioma cells, dose response, cell-based, SU-DIPG-XVII, MIPE5.0, CellTiter-Glo, qHTS (AID 1347060; cut-off not given, nearly all actives have AC50 up to about 26 µM;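 note: cells exposed to compound for 48 hours before viability readout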). Conditions: SU-DIPG-XVII viability, CellTiter-Glo ATP luminescence.
Assay [3] in a line: growth inhibition of DIPG glioma cells, dose response, cell-based, SU-DIPG-XIII, MIPE4.0, CellTiter-Glo, qHTS (AID 1347061; cut-off not given, nearly all actives have AC50 up to about 37 µM;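 note: cells exposed to compound for 48 hours before readout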). Conditions: SU-DIPG-XIII viability, CellTiter-Glo ATP luminescence.
Assay [4] in a line: growth inhibition of DIPG glioma cells, dose response, cell-based, JHH-DIPG-1, MIPE4.0, CellTiter-Glo, qHTS (AID 1347062; cut-off not given, nearly all actives have AC50 up to about 27 µM;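 note: cells exposed to compound for two days before readout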). Conditions: JHH-DIPG-1 viability, CellTiter-Glo ATP luminescence.
A short description of assay [5]: growth inhibition of DIPG glioma cells, dose response, cell-based, SU-DIPG-IV, MIPE4.0, CellTiter-Glo, qHTS (AID 1347063; cut-off not given, nearly all actives have AC50 up to about 30 µM;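 note: compound exposure lasted 48 hours before the viability readout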). Conditions: SU-DIPG-IV viability, CellTiter-Glo ATP luminescence.
Assay [6] can be described thus: growth inhibition of DIPG glioma cells, dose response, cell-based, SU-DIPG-XIII, MIPE5.0, CellTiter-Glo, qHTS (AID 1347064; cut-off not given, nearly all actives have AC50 up to about 23 µM;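 note: cells exposed to compound for 48 hours before the viability read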). Conditions: SU-DIPG-XIII viability, CellTiter-Glo ATP luminescence.
Assay [7] can be described thus: viability loss in pontine glioma line – cell-based, SU-DIPG-XXV, MIPE5.0, CellTiter-Glo, qHTS, dose response (AID 1347065; cut-off not given, nearly all actives have AC50 up to about 26 µM;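 note: cells exposed to compound for 48 hours before ATP readout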). Conditions: CellTiter-Glo ATP luminescence.
Assay [8] can be described thus: SU-DIPG-VI glioma cell viability, MIPE4.0 library, CellTiter-Glo luminescence, qHTS (AID 1347066; cut-off not given, nearly all actives have AC50 up to about 30 µM;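 note: cells exposed to compound for 48 hours before readout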). Conditions: CellTiter-Glo ATP luminescence.
Assay [9] is described as follows: JHH-DIPG-1 glioma cell viability, MIPE5.0 library, CellTiter-Glo luminescence, qHTS (AID 1347067; cut-off not given, nearly all actives have AC50 up to about 26 µM;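 note: cells exposed to compound for 48 hours before readout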). Conditions: JHH-DIPG-1 glioma viability, CellTiter-Glo ATP luminescence.
Assay [10] is described as follows: SU-DIPG-XXV glioma cell viability, MIPE5.0 library, qHTS (AID 1347068; cut-off not given, nearly all actives have IC50 up to about 30 µM;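 note: cells exposed to compound for 48 hours before viability readout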).
Assay [11] in a line: sensitizers of A549 cells to miR-34 induction, primary screen, imaging, A549 dox-inducible miR-34, nuclei and caspase counts (AID 1347080;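 active = compounds whose cell count with miR-34 switched on is under 0.7 times the count with it off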). Conditions: A549 miR-34 inducible, Hoechst nuclei count, 48 h.
Assay [12] in a line: modifiers of HSF1 nuclear foci, imaging, Selleck Cancer Library (AID 1347162; in the data active = plate-normalised HSF1 focus index below about 0.46). Conditions: human cells, at 10 µM; SSMD: measured here: HSF1 foci SSMD mean; cell count: measured here: cell number; plate-normalised HSF1 focus index: stronger effect = lower value.
A short description of assay [13]: viability rescue of complex I mutant cybrids, primary screen, cell-based, galactose medium, ATP luminescence (AID 1645843;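 active = z-score of at least 1.8 in each of two replicates, scored against plate mean and spread of sample wells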;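 note: positive z means more ATP and so rescue of galactose-driven cybrid death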). Conditions: complex I mutant cybrid cells, 72 h, stronger effect = higher value.
Assay [14] is described as follows: polyglutamine-triggered caspase-3 activation inhibitors, cell-based (AID 1583). Conditions: polyglutamine-induced caspase-3 activation, cell assay; stronger effect = higher value;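 tested at 10 µM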.
A short description of assay [15]: suppressors of polyQ aggregation in yeast, 75Q-TubU reporter (AID 1593). Conditions: Yeast 75Q polyglutamine aggregation reporter.
Assay [16] can be described thus: inhibitors of mitochondrial cytochrome c release, biochemical, purified mitochondria (AID 1603).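 Note: mouse liver mitochondria challenged with calcium chloride; signal normalized to the plate average as 100%.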 Conditions: stronger effect = lower value.
Assay [17] is described as follows: differential killing of epithelial or mesenchymal cells, primary screen, imaging, PC-3E GFP, TEM4-18 mCherry, co-culture (AID 1345086).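 For all read-outs here: cells exposed to compound for 72 h before imaging.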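 For red/green cell ratio (normalised): normalised mesenchymal count divided by normalised epithelial count so high means epithelial killing.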 Conditions: imaging cell counts, at 1 µM; for red/green cell ratio (normalised): actives lie on both sides, counts scaled to control wells, 1 = unselective.
Assay [18] is described as follows: liver-stage malaria parasite growth inhibition, primary screen, cell-based, HepG2, luciferase luminescence, HepG2 viability (AID 624349; in the data active = parasite load remaining mostly below about 12%, no sharp cut-off; inactive = mostly above about 10%;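 note: 100% = mean of DMSO negative control wells on the same plate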). Conditions: P. berghei liver stage in HepG2, luciferase luminescence, concentration not given here; parasite load remaining: stronger effect = lower value; viability: measured here: HepG2 viability without parasites.
Setting [19] is: measured here: epithelial PC-3E GFP cell survival.
[20] abbreviates: measured here: mesenchymal TEM4-18 mCherry cell survival.

Consider `O=C1C(Cl)=C(NCCN2CCOCC2)C(=O)c2ncccc21`, for which the remaining activity in assay [1] is 118% (inactive). The AC50 in [2] was 8.33 µM (active); in assay [3] it was 6.62 µM (active); in assay [4], 3.32 µM (active); in assay [5] it was 4.69 µM (active); in [6], 3.32 µM (active); in assay [7], 6.61 µM (active). Also, the AC50 in assay [8] is 2.64 µM (active); in assay [9], 4.68 µM (active). Further, the IC50 in [10] was 18.6 µM (active). The fold change in [11] (stronger effect = lower value, cell number ratio, induced over uninduced) was 0.881 (inactive); in [11] (measured here: relative caspase fold change +Dox/-Dox), 1.4. Also, the cell count in assay [11] (measured here: total cells with miR-34 induction, stronger effect = lower value) amounted to 1390; in assay [11] (measured here: total cells without miR-34 induction), 1580; in [12], 6880. The same compound gave an SSMD in assay [12] of 6.65. Besides, the plate-normalised HSF1 focus index in assay [12] was 1.4 (inactive). Further, the z-score in [13] is -0.82 (inactive).
Take `NC(Cc1ccc(F)cc1)C(=O)O` (stereo not drawn): the inhibition in assay [14] worked out at 10.4%. Further, the score in assay [15] was 1.23. In addition, the cytochrome c release ratio in [16] was determined as 0.78. In assay [17], the red/green cell ratio (normalised) is 0.96 (inactive). In addition, the figures for the normalised cell number in [17] (setting [19]) and in assay [17] (setting [20]) were 0.88 and 0.84, respectively.
Turning to `CC(=O)Oc1ccc2c(c1)CCC1C2CC[C@]2(C)C(=O)CCC12` (stereo partly drawn), in [18], the parasite load remaining is 88.9% (inactive) and the viability was found to be 66.4%. In addition, the red/green cell ratio (normalised) in assay [17] is 0.81 (inactive). The compound also returned a normalised cell number in assay [17] (setting [19]) of 1.27. Further, in assay [17] (setting [20]), the normalised cell number came out at 1.03.
Compound `CC1(C)C2CC[C@]3(C)C(C(=O)C=C4[C@@H]5C[C@@](C)(C(=O)O)CC[C@]5(C)CC[C@]43C)[C@@]2(C)CC[C@@H]1O` (stereo partly drawn) displayed an inhibition in assay [14] of 22.2%. The compound further had a score in assay [15] of 2.09. In addition, the cytochrome c release ratio in [16] stood at 0.78. Also, the parasite load remaining in [18] was 94.2% (inactive). The compound further gave a viability in assay [18] of 71%. Further, the red/green cell ratio (normalised) in assay [17] was 0.98 (inactive). Moreover, the normalised cell number in [17] (setting [19]) was found to be 0.92; in assay [17] (setting [20]), 0.89.
Turning to `O=C(/C=C/c1ccc(O)c(O)c1)OC(Cc1ccc(O)c(O)c1)C(=O)O` (stereo not drawn), in [18], the parasite load remaining is 107% (inactive) and the viability was 70.8%. Also, the red/green cell ratio (normalised) in assay [17] was 1.03 (inactive). Further, in assay [17] (setting [19]), the normalised cell number was determined as 1.08. The same compound came in with a normalised cell number in [17] (setting [20]) of 1.12.
As to `CC(=O)Oc1ccc2c(c1)CCC1C2CC[C@@]2(C)C1CC[C@@H]2OC(C)=O` (stereo partly drawn), in assay [14], the inhibition came to 10.6%. Moreover, in assay [15], the score is -0.45. For the same compound, the cytochrome c release ratio in [16] stood at 1. For the same compound, the parasite load remaining in [18] is 102% (inactive). The compound further had a viability in assay [18] of 70.5%. The red/green cell ratio (normalised) in [17] is 0.86 (inactive). For the same compound, the normalised cell number in [17] (setting [19]) is 1.29; in assay [17] (setting [20]), 1.12.
Turning to `C[C@@H]1CC[C@@]2(OC1)OC1CC3C4CC=C5C[C@@H](O)CC[C@]5(C)C4CC[C@]3(C)C1[C@@H]2C` (stereo partly drawn), in [18], the parasite load remaining is 131% (inactive) and the viability worked out at 91.4%. In addition, in [17], the red/green cell ratio (normalised) was 1.13 (inactive). For the same compound, the normalised cell number in assay [17] (setting [19]) is 1.02. In addition, the normalised cell number in assay [17] (setting [20]) is 1.16.
Consider `C=C(C)[C@H]1CC=C(C(=O)O)CC1`, for which the inhibition in assay [14] was 10.7%. Besides, in [15], the score is 0.26. Further, the cytochrome c release ratio in assay [16] stood at 0.96. Besides, the parasite load remaining in [18] is 101% (inactive). This compound had a viability in assay [18] of 69.4%. Besides, the red/green cell ratio (normalised) in assay [17] is 0.84 (inactive). Also, the normalised cell number in assay [17] (setting [19]) turned out to be 1.08; in assay [17] (setting [20]), 0.92.
On to `COC1=CC(C)[C@@H]2C[C@H]3OC(=O)C[C@H]4C(C)=C(OC)C(=O)C([C@@]34C)[C@@]2(C)C1=O` (stereo partly drawn), for which the inhibition in [14] was 22.5%. For the same compound, the score in assay [15] came to 1.3. The cytochrome c release ratio in assay [16] is 0.85. The red/green cell ratio (normalised) in [17] was 0.78 (inactive). Moreover, the values for the normalised cell number in assay [17] (setting [19]) and in [17] (setting [20]) were 1.31 and 1.03, respectively.
`COc1ccc([C@@H]2CC(=O)c3c(O)cc(O[C@@H]4O[C@H](CO[C@H]5O[C@@H](C)[C@H](O)[C@@H](O)[C@H]5O)[C@@H](O)[C@H](O)[C@H]4O)cc3O2)cc1O` gave an inhibition in assay [14] of 12.3%. Besides, the score in assay [15] was 1.13. The cytochrome c release ratio in [16] came to 0.96. Also, the red/green cell ratio (normalised) in [17] is 0.82 (inactive). Also, the normalised cell number in assay [17] (setting [19]) is 0.99; in assay [17] (setting [20]), 0.81.
`CC(C)(C)NC[C@@H](O)COc1nsnc1N1CCOCC1`: in assay [14], the inhibition is 6.36%. The compound further returned a score in assay [15] of 1.66. The cytochrome c release ratio in assay [16] worked out at 1.02. For the same compound, in assay [18], the parasite load remaining was 198% (inactive) and the viability came out at 72.4%. For the same compound, the red/green cell ratio (normalised) in [17] is 1.2 (inactive). Besides, in assay [17] (setting [19]), the normalised cell number was determined as 0.88. Besides, in [17] (setting [20]), the normalised cell number was 1.05.
